# According to PubChem BioAssay AID1159580 (chemical genetic matrix, 2015):
# Values joined by “and” are separate entries in the source; they are usually repeats but may differ in a detail not shown here. Equal values may be shown once. In all, about 5,500 compounds went through this assay and about 2,000 (36%) were called active. Not shown: some 18% with an inconclusive outcome. No stated cut-off is given here; in the data, active means normalized growth mostly below about 0.91 (no sharp cut-off); inconclusive means no clear call, values can overlap the other calls; inactive means mostly above about 0.92. This is one part of the list.
# Assay: chemical genetic growth profiling, strain panel (AID 1159580);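 further: tested at 20 µM; growth read once vehicle control cultures reached saturation at 30 °C; 1 = growth at the plate median or of vehicle wells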
# Conditions: S. cerevisiae deletion strains, growth OD
compound,measurement,setting,value
CC(Cc1cccc(C(F)(F)F)c1)NCCOC(=O)c1ccccc1 (configuration not stated),normalized growth,"locus YAL013W, strain DEP1, stronger effect = lower value",0.98 (inactive)
same,normalized growth,"locus YAL021C, strain ccr4, stronger effect = lower value",0.853 (active)
same,normalized growth,"locus YAL026C, strain drs2, stronger effect = lower value",0.582 (active)
same,normalized growth,"locus YAL030W, strain snc1, stronger effect = lower value",0.964 (inactive)
same,normalized growth,"locus YBL061C, strain skt5, stronger effect = lower value",0.968 (inactive)
same,normalized growth,"locus YBR009C, strain hhf1, stronger effect = lower value",0.953 (inactive)
same,normalized growth,"locus YBR021W, strain FUR4, stronger effect = lower value",0.513 (active)
same,normalized growth,"locus YBR023C, strain chs3, stronger effect = lower value",0.936 (inactive)
same,normalized growth,"locus YBR171W, strain sec66, stronger effect = lower value",0.975 (inactive)
same,normalized growth,"locus YBR229C, strain ROT2, stronger effect = lower value",1.01 (inactive)
same,normalized growth,"locus YBR231C, strain swc5, stronger effect = lower value",0.948 (inactive)
same,normalized growth,"locus YBR279W, strain paf1, stronger effect = lower value",0.964 (inactive)
same,normalized growth,"locus YCL011C, strain gbp2, stronger effect = lower value",0.971 (inactive)
same,normalized growth,"locus YCL016C, strain dcc1, stronger effect = lower value",0.969 (inactive)
same,normalized growth,"locus YCL029C, strain bik1, stronger effect = lower value",1.03 (inactive)
same,normalized growth,"locus YCL061C, strain MRC1, stronger effect = lower value",0.978 (inactive)
same,normalized growth,"locus YCL069W, strain vba3, stronger effect = lower value",0.967 (inactive)
same,normalized growth,"locus YCR088W, strain abp1, stronger effect = lower value",0.994 (inactive)
same,normalized growth,"locus YDL005C, strain med2, stronger effect = lower value",0.999 (inactive)
same,normalized growth,"locus YDL035C, strain GPR1, stronger effect = lower value",0.917 (inactive)
same,normalized growth,"locus YDL040C, strain nat1, stronger effect = lower value",0.994 (inactive)
same,normalized growth,"locus YDL074C, strain BRE1, stronger effect = lower value",0.914 (inactive)
same,normalized growth,"locus YDL101C, strain DUN1, stronger effect = lower value",0.996 (inactive)
same,normalized growth,"locus YDL134C, strain PPH21, stronger effect = lower value",0.958 (inactive)
same,normalized growth,"locus YDL185W, strain tfp1, stronger effect = lower value",1.02 (inactive)
same,normalized growth,"locus YDL192W, strain arf1, stronger effect = lower value",0.988 (inactive)
same,normalized growth,"locus YDR001C, strain nth1, stronger effect = lower value",0.992 (inactive)
same,normalized growth,"locus YDR069C, strain doa4, stronger effect = lower value",0.845 (active)
same,normalized growth,"locus YDR101C, strain arx1, stronger effect = lower value",0.999 (inactive)
same,normalized growth,"locus YDR137W, strain rgp1, stronger effect = lower value",0.916 (inactive)
same,normalized growth,"locus YDR150W, strain NUM1, stronger effect = lower value",0.997 (inactive)
same,normalized growth,"locus YDR159W, strain sac3, stronger effect = lower value",0.995 (inactive)
same,normalized growth,"locus YDR162C, strain NBP2, stronger effect = lower value",0.945 (inactive)
same,normalized growth,"locus YDR195W, strain ref2",1.01 (inactive)
same,normalized growth,"locus YDR297W, strain sur2, stronger effect = lower value",0.973 (inactive)
same,normalized growth,"locus YDR318W, strain mcm21, stronger effect = lower value",0.963 (inactive)
same,normalized growth,"locus YDR334W, strain swr1, stronger effect = lower value",0.997 (inactive)
same,normalized growth,"locus YDR335W, strain msn5, stronger effect = lower value",0.959 (inactive)
same,normalized growth,"locus YDR388W, stronger effect = lower value",0.811 (active)
same,normalized growth,"locus YDR392W, strain spt3, stronger effect = lower value",1.03 (inactive)
same,normalized growth,"locus YDR502C, strain sam2, stronger effect = lower value",0.974 (inactive)
same,normalized growth,"locus YEL003W, strain gim4, stronger effect = lower value",0.924 (inactive)
same,normalized growth,"locus YEL037C, strain rad23, stronger effect = lower value",0.973 (inactive)
same,normalized growth,"locus YEL061C, strain CIN8 (second series), stronger effect = lower value",0.988 (inactive)
same,normalized growth,"locus YEL061C, strain CIN8, stronger effect = lower value",0.993 (inactive)
same,normalized growth,"locus YER015W, strain faa2, stronger effect = lower value",0.899 (active)
same,normalized growth,"locus YER016W, strain bim1, stronger effect = lower value",1 (inactive)
same,normalized growth,"locus YER110C, stronger effect = lower value",1.01 (inactive)
same,normalized growth,"locus YER111C, strain swi4, stronger effect = lower value",0.997 (inactive)
same,normalized growth,"locus YER155C, strain BEM2 (second series), stronger effect = lower value",0.934 (inactive)
same,normalized growth,"locus YER155C, strain BEM2, stronger effect = lower value",1.02 (inactive)
same,normalized growth,"locus YER167W, strain BCK2, stronger effect = lower value",0.985 (inactive)
same,normalized growth,"locus YFR010W, strain ubp6, stronger effect = lower value",0.831 (active)
same,normalized growth,"locus YGL078C, strain dbp3, stronger effect = lower value",1.01 (inactive)
same,normalized growth,"locus YGL086W, strain mad1, stronger effect = lower value",0.953 (inactive)
same,normalized growth,"locus YGL167C, strain pmr1, stronger effect = lower value",0.991 (inactive)
same,normalized growth,"locus YGL173C, strain kem1, stronger effect = lower value",0.919 (inactive)
same,normalized growth,"locus YGL227W, strain vid30, stronger effect = lower value",0.995 (inactive)
same,normalized growth,"locus YGL240W, strain doc1, stronger effect = lower value",0.945 (inactive)
same,normalized growth,"locus YGL248W, strain PDE1, stronger effect = lower value",0.957 (inactive)
same,normalized growth,"locus YGL253W, strain hxk2, stronger effect = lower value",0.96 (inactive)
same,normalized growth,"locus YGR078C, strain PAC10, stronger effect = lower value",0.921 (inactive)
same,normalized growth,"locus YGR135W, strain pre9, stronger effect = lower value",0.914 (inactive)
same,normalized growth,"locus YGR229C, strain SMI1, stronger effect = lower value",0.612 (active)
same,normalized growth,"locus YGR252W, strain gcn5, stronger effect = lower value",0.923 (inactive)
same,normalized growth,"locus YHR013C, strain ard1, stronger effect = lower value",0.963 (inactive)
same,normalized growth,"locus YHR027C, strain rpn1, stronger effect = lower value",0.941 (inactive)
same,normalized growth,"locus YHR030C, strain SLT2, stronger effect = lower value",0.833 (active) and 0.974 (inactive)
same,normalized growth,"locus YHR079C, strain IRE1 (second series), stronger effect = lower value",1 (inactive)
same,normalized growth,"locus YHR079C, strain IRE1, stronger effect = lower value",0.981 (inactive)
same,normalized growth,"locus YHR094C, strain hxt1, stronger effect = lower value",1.02 (inactive)
same,normalized growth,"locus YHR129C, strain ARP1, stronger effect = lower value",1 (inactive)
same,normalized growth,"locus YHR142W, strain chs7, stronger effect = lower value",0.925 (inactive)
same,normalized growth,"locus YHR200W, strain rpn10, stronger effect = lower value",0.996 (inactive)
same,normalized growth,"locus YIL066C, strain RNR3, stronger effect = lower value",0.962 (inactive)
same,normalized growth,"locus YIL073C, strain SPO22, stronger effect = lower value",1.14 (inactive)
same,normalized growth,"locus YIL125W, strain kgd1, stronger effect = lower value",1.02 (inactive)
same,normalized growth,"locus YIR030C, strain dcg1, stronger effect = lower value",1 (inactive)
same,normalized growth,"locus YJL092W, strain hpr5, stronger effect = lower value",0.953 (inactive)
same,normalized growth,"locus YJL095W, strain BCK1 (second series), stronger effect = lower value",0.954 (inactive)
same,normalized growth,"locus YJL095W, strain BCK1, stronger effect = lower value",0.614 (active) and 0.976 (inactive)
same,normalized growth,"locus YJL115W, strain asf1, stronger effect = lower value",0.979 (inactive)
same,normalized growth,"locus YJL129C, strain trk1, stronger effect = lower value",0.997 (inactive)
same,normalized growth,"locus YJL134W, strain LCB3, stronger effect = lower value",1 (inactive)
same,normalized growth,"locus YJL154C, strain vps35, stronger effect = lower value",0.986 (inactive)
same,normalized growth,"locus YJL164C, strain tpk1, stronger effect = lower value",0.953 (inactive)
same,normalized growth,"locus YJL166W, strain qcr8, stronger effect = lower value",0.943 (inactive)
same,normalized growth,"locus YJL168C, strain set2, stronger effect = lower value",1 (inactive)
same,normalized growth,"locus YJL187C, strain SWE1 (second series), stronger effect = lower value",0.923 (inactive)
same,normalized growth,"locus YJL187C, strain SWE1, stronger effect = lower value",0.978 (inactive)
same,normalized growth,"locus YJR043C, strain POL32, stronger effect = lower value",1.04 (inactive)
same,normalized growth,"locus YJR066W, strain TOR1, stronger effect = lower value",0.879 (inactive)
